High-throughput results from PubChem BioAssay.
Most compounds without a hit are left out; they make up all but 13% or so of the library.
RAM inhibit – inhibitors of the yeast RAM network; actives 1.8% (n = 190,000); S. cerevisiae dse1pr::URA3 reporter, 5-FOA growth OD615, 2 d; analog-sensitive cbk1-as2 kinase mutant strain; inhibition, % at 50 µM;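 active means inhibition above a set limit, 3 SD over mean compound inhibition, cut at about 8.4% in these data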;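 further: inhibition rescues growth on 5-FOA so higher OD means more RAM inhibition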
Lmaj promast – Leishmania major promastigote growth inhibition | Leishmania major promastigotes, resazurin fluorescence viability | inhibition, % at 10 µM | actives 9% (n = 200,000) | AID 1063; in the data active means inhibition above about 50%;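 further: promastigotes grown with compound for 44 hours at 28 °C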
WT yeast gro inh – growth inhibition of WT yeast, mitochondrial fusion screen. actives 2.1% (n = 190,000). mitochondrial fusion phenotypic screen, WT strain. inhibition, % at 10 µM; in the data active means inhibition above about 58%; tested in S. cerevisiae
CHOP inh – inhibitors of CHOP induction in ER stress response | CHO-K1 CHOP-promoter luciferase, tunicamycin-induced, 15-18 h | inhibition, % at 10 µM | AID 2732 | actives 3.8% (n = 220,000);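 active means compounds that reduced the stress-induced luciferase reporter signal by more than about 70% of percent inhibition, limit read from the data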
A number is an active result.

Screening O=C(N/N=C\c1ccc(Cl)cc1)C1=NOC2COC3(CCN(c4ccc([N+](=O)[O-])cc4)CC3)OCC12 (configuration not stated) returned CHOP inh inactive.
For O=C(O)c1ccc(OCCOc2ccccc2)cc1 the results were CHOP inh inactive.
For COc1ccc(-c2ccc(-c3noc(-c4ccccc4F)n3)c(OC)n2)cc1 the results were RAM inhibit inactive, Lmaj promast inactive, WT yeast gro inh inactive and CHOP inh 74.
CCOC(=O)C1CCN(Cc2cc(=O)n3c(-c4ccccc4)csc3n2)CC1 was read as RAM inhibit inactive, Lmaj promast 87.5, WT yeast gro inh inactive and CHOP inh inactive.
Screening COc1ccc(S(=O)(=O)N2CCOCC2)cc1NC(=O)CSc1nnc2c(n1)[nH]c1ccccc12 returned CHOP inh inactive.
For Cc1cc(C)n2nc(C(F)(F)F)c(-c3ccccc3)c2n1 the results were RAM inhibit inactive, Lmaj promast inactive, WT yeast gro inh inactive and CHOP inh inactive.
`N#C/C(=C\C1CC=CCC1)c1nc2ccccc2[nH]1` (configuration not stated) gave RAM inhibit inactive, Lmaj promast 95, WT yeast gro inh inactive and CHOP inh inactive.
For O=C(N/N=C/c1ccccc1[N+](=O)[O-])c1cnccn1 the results were CHOP inh inactive.
`CC(/C=C1\SC(=S)N(CC(=O)O)C1=O)=C\c1ccccc1` gave CHOP inh inactive.
Screening CCCCOc1ccccc1Cn1c(=O)oc2ccccc21 returned RAM inhibit 11, Lmaj promast inactive, WT yeast gro inh inactive and CHOP inh 88.
`O=S(=O)(c1ccc(N2CCN(Cc3ccc4c(c3)OCO4)CC2)nc1)N1CCOCC1` gave RAM inhibit inactive, Lmaj promast 93.5, WT yeast gro inh inactive and CHOP inh inactive.
For Cc1ccc(Cl)cc1NC(=O)c1ccc(NC(=O)CCC(=O)O)cc1 the results were RAM inhibit inactive, Lmaj promast 53, WT yeast gro inh inactive and CHOP inh inactive.
`CCOc1ccc(-c2nc(CSCC(=O)NC3CCCc4ccccc43)c(C)o2)cc1` (configuration not stated) gave RAM inhibit inactive, Lmaj promast inactive, WT yeast gro inh inactive and CHOP inh 87.
`CCC(=O)Nc1ccc(N2CCCCC2)c(C(=O)Nc2ccccc2C)c1` gave RAM inhibit inactive, Lmaj promast inactive and CHOP inh 72.
Screening O=C(COc1ccc(Cl)cc1)NCc1nnc(SCC(=O)N2CCCC2)o1 returned RAM inhibit inactive, Lmaj promast inactive, WT yeast gro inh inactive and CHOP inh inactive.
CC(=O)c1ccc(S(=O)(=O)N2CCCCC2C(=O)O)cc1 (configuration not stated) was read as RAM inhibit inactive, Lmaj promast inactive, WT yeast gro inh inactive and CHOP inh inactive.
For COc1ccc(CC(=O)NNC(=O)CSc2nc(C)c(C)c(=O)[nH]2)cc1 the results were RAM inhibit inactive, Lmaj promast inactive, WT yeast gro inh inactive and CHOP inh inactive.
Screening COc1cccc(OC)c1C1=NC(C)(C)CO1 returned CHOP inh inactive.
Screening CC1CN(Cc2ccccn2)CCC1=O (configuration not stated) returned RAM inhibit inactive, Lmaj promast 53.3, WT yeast gro inh inactive and CHOP inh inactive.
For Cc1c(C(=O)NNC(=S)Nc2cccc(Cl)c2)nnn1-c1ccccc1 the results were RAM inhibit inactive, Lmaj promast inactive, WT yeast gro inh inactive and CHOP inh inactive.
O=C(O)CSCC(=O)N1CCN(S(=O)(=O)c2ccccc2)CC1 was read as RAM inhibit inactive, Lmaj promast inactive, WT yeast gro inh inactive and CHOP inh inactive.
C=CCc1cc(OC)ccc1OCCOCCC(C(=O)OCC)C(=O)OCC was read as RAM inhibit inactive, Lmaj promast 53.6, WT yeast gro inh inactive and CHOP inh inactive.
CC(C)n1c(=S)[nH]c2cc(Cl)ccc21 was read as CHOP inh inactive.
For CC(C)C(c1nnnn1C1CCCC1)N1c2ccccc2CC1C (configuration not stated) the results were RAM inhibit inactive, Lmaj promast inactive, WT yeast gro inh 64 and CHOP inh inactive.
For COc1ccc(CC(=O)OCC(=O)NC(=O)NC23CC4CC(CC(C4)C2)C3)cc1 the results were RAM inhibit inactive, Lmaj promast inactive, WT yeast gro inh inactive and CHOP inh 96.
For CN(C(=O)c1ccc(COc2ccccc2Br)o1)c1ccccc1 the results were RAM inhibit inactive, Lmaj promast inactive, WT yeast gro inh 67 and CHOP inh inactive.
Screening CCOc1ccc(/C=C2\SC(=O)N(CCNC(=O)C3COc4ccccc4O3)C2=O)cc1OC (configuration not stated) returned RAM inhibit inactive, Lmaj promast 70.9, WT yeast gro inh inactive and CHOP inh inactive.
Screening Cc1ccc2ccc(C(Nc3cccc(C(F)(F)F)c3)c3cccnc3)c(O)c2n1 (configuration not stated) returned RAM inhibit inactive, Lmaj promast 100, WT yeast gro inh inactive and CHOP inh inactive.
Screening Cc1cc(C)cc(N(CC(=O)NCC2CCCO2)C(=O)CCC(=O)Nc2cc(C)on2)c1 (configuration not stated) returned RAM inhibit inactive, Lmaj promast inactive, WT yeast gro inh 99 and CHOP inh inactive.
Screening C=CCn1c(SCC(=O)N2CC(=O)Nc3ccccc32)nc2scc(-c3ccccc3)c2c1=O returned RAM inhibit inactive, Lmaj promast 94, WT yeast gro inh inactive and CHOP inh inactive.
CC(=C/c1ccc(C(C)C)cc1)/C=N/NC(=O)Cn1nc(C)cc1C was read as RAM inhibit inactive, Lmaj promast inactive, WT yeast gro inh inactive and CHOP inh inactive.
`CN(CCc1cnn(C)c1)Cc1nc(CC2CC2)no1` gave RAM inhibit inactive, Lmaj promast inactive, WT yeast gro inh inactive and CHOP inh inactive.
For O=C(CSc1nc2ccccc2s1)NCCOc1ccccc1 the results were RAM inhibit inactive, Lmaj promast inactive, WT yeast gro inh inactive and CHOP inh inactive.
Screening Nc1ccccc1C(=O)/C=C/c1ccc2c(c1)OCO2 returned RAM inhibit inactive, Lmaj promast 58, WT yeast gro inh inactive and CHOP inh inactive.
For O=C(Cn1cnc([N+](=O)[O-])n1)N/N=C/c1ccc(O)cc1O the results were RAM inhibit inactive, Lmaj promast inactive, WT yeast gro inh inactive and CHOP inh inactive.
Screening O=C(/C(=C/c1ccc(Cl)cc1)c1nc2ccccc2[nH]1)c1cccs1 returned RAM inhibit inactive, Lmaj promast 100, WT yeast gro inh inactive and CHOP inh inactive.
Screening CC1=NN(c2nc(-c3ccc(C)cc3)cs2)C(=O)C1N=Nc1ccc2ccccc2c1 (configuration not stated) returned RAM inhibit 11, Lmaj promast inactive, WT yeast gro inh inactive and CHOP inh inactive.
For O=C(Nc1cccnc1Oc1ccc(Cl)cc1)c1cccc2ccccc12 the results were CHOP inh inactive.
